PME-1 inh = PME-1 inhibitors via competitive probe labeling, primary screen, biochemical, fluorescence polarization, FP-Rh probe, HTS; Protein phosphatase methylesterase 1 (Homo sapiens), Q9Y570; recombinant PME-1; inhibition, % at 5.9 µM; 0.53% of 320,000 active;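 active means inhibition above the campaign mean of all compounds plus 3 SD, cut at about 26% in these data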;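 further: competitive labeling of PME-1 active site by serine hydrolase directed probe; 0% = PME-1 with DMSO and 100% = wells lacking PME-1 enzyme; inhibitors block probe labeling so polarization falls and inhibition rises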
LYPLA2 counter = LYPLA2 inhibitors, primary screen, counter-screen for PME1 inhibitor project, biochemical, fluorescence polarization, FP-Rh probe ABPP; Acyl-protein thioesterase 2 (Homo sapiens), O95372; recombinant LYPLA2; inhibition, % at 5.9 µM; 0.38% of 320,000 active;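 active means inhibition above the screen-wide mean plus 3 SD, limit set per campaign, cut at about 26% in these data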;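 further: 0% = LYPLA2 with DMSO and 100% = wells lacking LYPLA2 enzyme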
Target sequence (O95372 whole entry, looked up): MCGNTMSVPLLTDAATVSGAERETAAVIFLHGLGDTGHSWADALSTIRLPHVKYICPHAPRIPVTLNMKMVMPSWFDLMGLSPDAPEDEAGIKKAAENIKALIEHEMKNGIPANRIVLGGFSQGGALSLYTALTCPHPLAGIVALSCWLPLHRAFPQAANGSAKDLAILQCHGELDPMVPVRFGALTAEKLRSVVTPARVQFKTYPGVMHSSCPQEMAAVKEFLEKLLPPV
PAD4 FP inh = human PAD4 inhibitors, primary screen, biochemical, fluorescence polarization, 1536-well format; 0.41% of 330,000 active; AID 485272, 2010; Protein-arginine deiminase type-4 (Homo sapiens), Q9UM07; recombinant PAD4, RCA probe fluorescence polarization; inhibition, % at 6.36 µM;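 active means percent inhibition above a cutoff equal to the mean of all tested compounds plus 3 SD, cut at about 15% in these data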;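 further: 0% = PAD4 with RCA probe and DMSO and 100% = probe without PAD4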
Fam108B counter = mouse Fam108B serine hydrolase inhibitors, primary screen, counter-screen for RBBP9 inhibitor project, biochemical, fluorescence polarization | inhibition, % at 9.51 µM | AID 1947, 2009 | recombinant Fam108B, FP-Rh probe fluorescence polarization | 0.33% of 300,000 active;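 active means inhibition above the screen mean inhibition plus 3 SD, computed separately per campaign, cut at about 18% in these data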;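 further: inhibitors lower polarization as less probe binds the enzyme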
LYPLA1 inh = LYPLA1 inhibitors, primary screen, counter-screen for PME1 inhibitor project, biochemical, fluorescence polarization, FP-Rh probe ABPP; Acyl-protein thioesterase 1 (Homo sapiens), O75608; recombinant LYPLA1; inhibition, % at 5.9 µM; 0.16% of 320,000 active;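 active means inhibition above the mean of all tested compounds plus 3 SD, set per campaign, cut at about 14% in these data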;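 further: inhibitors block serine hydrolase probe labeling of LYPLA1 so polarization falls; 0% = enzyme with DMSO and 100% = wells lacking LYPLA1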
Target sequence (O75608 whole entry, looked up): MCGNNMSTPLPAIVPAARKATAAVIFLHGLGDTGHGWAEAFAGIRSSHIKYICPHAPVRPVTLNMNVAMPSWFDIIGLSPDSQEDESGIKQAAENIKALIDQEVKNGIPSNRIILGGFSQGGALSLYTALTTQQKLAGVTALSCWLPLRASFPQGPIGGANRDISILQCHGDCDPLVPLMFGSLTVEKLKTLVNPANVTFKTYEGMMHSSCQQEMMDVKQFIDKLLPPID
GSTO1 inh = inhibitors of recombinant GSTO1, primary screen, counter-screen for RBBP9 inhibitor project, biochemical, fluorescence polarization; activity-based probe fluorescence polarization; Glutathione S-transferase omega-1 (Homo sapiens), P78417; inhibition, % at 5.96 µM; 1.1% of 300,000 active;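 active means inhibition above the campaign mean inhibition plus 3 SD, cut at about 35% in these data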;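 further: 0% = GSTO1-1 with DMSO and 100% = wells lacking GSTO1-1 enzyme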
Target sequence (P78417 whole entry, looked up): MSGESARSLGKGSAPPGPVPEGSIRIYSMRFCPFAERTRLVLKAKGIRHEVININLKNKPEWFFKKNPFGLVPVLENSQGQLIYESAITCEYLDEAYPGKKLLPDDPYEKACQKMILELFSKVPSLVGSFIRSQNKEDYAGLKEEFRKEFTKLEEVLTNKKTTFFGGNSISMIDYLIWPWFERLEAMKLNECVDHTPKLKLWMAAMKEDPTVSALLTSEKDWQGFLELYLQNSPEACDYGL
GSTO1 confirm = GSTO1 inhibitor hit confirmation, counter-screen for RBBP9 inhibitor project, biochemical, fluorescence polarization, triplicate; AID 2176, 2009; shares compounds with GSTO1 inh; 54% of 2,400 active; recombinant GSTO1, probe fluorescence polarization; inhibition, % at 5.96 µM;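 active means inhibition above the primary screen's cutoff, its mean inhibition plus 3 SD, cut at about 35% in these data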;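 further: loss of polarization as inhibitors block binding of rhodamine sulfonate ester activity probe; 0% = GSTO1 with DMSO and 100% = wells lacking GSTO1 enzyme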
GSTO1 recomb ABPP = inhibitors of purified human GSTO1, late-stage follow-up, biochemical, gel ABPP, SE-Rh probe, percent inhibition | inhibition, % at 1 µM | 30% of 130 active | shares compounds with GSTO1 inh | AID 463110, 2010 | recombinant GSTO1, gel ABPP SE-Rh probe fluorescence;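 active means inhibition of the enzyme GSTO1 above about 75%, limit read from the data; inactive means inhibition below that limit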
* = called active by the depositor; nt = no result shown. Compounds with a hit are over-represented: about 1.8% of the library has one in this group of screens.

SMILES	PME-1 inh	LYPLA2 counter	PAD4 FP inh	Fam108B counter	LYPLA1 inh	GSTO1 inh	GSTO1 confirm	others
Cc1cc(C)cc(-n2c(C)cc(C(=O)CSc3nnnn3C)c2C)c1	0.3	8.3	-7.7	1.5	1.2	48.6*	43.1*
COC(=O)C1=C(C)NC(=S)NC1c1ccc(-c2cc(Cl)ccc2Cl)o1 (centres undefined)	-13.1	-21.2	-1.3	-5.3	-13.9	-4.6	nt
COc1ccc(C2CC(c3cccs3)=NN2C(=O)CCl)cc1OC (centres undefined)	-1.2	4.4	2.9	2.3	0.2	90.2*	96.5*
CCN(CC)CCCNC1=C(Cl)C(=O)c2ccccc2C1=O	-0.3	4.8	-9.8	2.9	-3.0	65.6*	47.0*
Cc1[nH]nc(SCC(=O)NC2CCCCC2)c1[N+](=O)[O-]	-1.1	-4.1	0.0	0.0	-2.0	-3.8	nt
Cc1c(OCC(=O)NCC2CCC(C(=O)O)CC2)ccc2c3c(c(=O)oc12)CCC3 (centres undefined)	1.0	-8.7	0.8	-2.3	0.8	7.4	nt
CCc1ccc(S(=O)(=O)Nc2ccc(O)c3c(=O)cc(-c4ccccc4Cl)oc23)cc1	-10.4	-28.6	2.6	-11.1	-18.6	-3.4	nt
CC1Cc2cc(S(=O)(=O)N3CCCCC3C)ccc2N1C(=O)C1CCC1 (centres undefined)	1.6	1.9	-4.4	-0.6	0.7	7.3	nt
Brc1cc2c(cc1C1Nc3ccccc3C3C=CCC31)OCO2 (centres undefined)	0.4	-2.8	0.3	-1.9	-2.0	2.1	nt
O=C1Nc2ccccc2/C1=N\N=C\c1ccc(O)c(O)c1	2.4	-3.8	2.3	9.1	-3.6	68.6*	10.9
O=C(Nc1ccc(N2CCOCC2)cc1N1CCOCC1)c1cccc([N+](=O)[O-])c1	-1.3	-1.0	-3.1	-3.5	-5.3	1.2	nt
CCOC(=O)Cc1csc(NC(=O)c2c(O)c3c(n(CC(C)C)c2=O)CCCC3)n1	-5.6	1.6	-1.9	-4.6	-5.7	2.4	nt
CCCc1ccc(NC(=O)C2CCCN(c3cnccn3)C2)cc1 (centres undefined)	-3.4	1.9	-1.7	-1.1	-0.6	0.4	nt
COc1ccc(C2/C=C\CN(C(=O)OCC3c4ccccc4-c4ccccc43)CC(=O)N2Cc2cccc(F)c2)cc1 (centres undefined)	nt	nt	2.1	nt	nt	nt	nt
CCOC(=O)c1sc(N(Cc2ccccc2)C(=O)CCl)nc1C	-6.2	0.1	4.6	6.6	-6.8	84.4*	92.0*
O=C(O)c1cccc(NC2=C(n3nnc4ccccc43)C(=O)c3ccccc3C2=O)c1	0.5	-0.4	5.5	1.5	-3.7	62.3*	44.9*
CN(C)c1ccc(O)c2c1CC1CC3[C@@H](N(C)C)C(=O)C(C(N)=O)=C(O)[C@]3(O)C(=O)C1=C2O (some centres undefined)	-6.3	5.2	3.0	14.6	3.0	40.3*	33.7
COc1ccc2c(c1)CCN(C(=O)CCl)C2C1C(=O)CCCC1=O (centres undefined)	2.5	-5.1	0.7	3.5	-1.7	40.2*	80.9*	GSTO1 recomb ABPP=35.0
Cc1noc(C)c1COC(=O)c1csc2c1CCC(C)C2 (centres undefined)	1.8	3.4	-1.7	nt	-2.0	nt	nt
O=C(O)C1CCCC2CN3CCc4c([nH]c5ccccc45)C3C(O)C21 (centres undefined)	11.5	4.7	2.0	14.2	6.8	27.9	nt
CCc1nnc(N/N=C/c2cc(Br)c(O)cc2O)n1N	-3.3	4.7	37.2*	3.6	0.3	67.7*	12.8
N#CC(=C=[N-])c1nc2ccccc2nc1-[n+]1cccc(NC(=O)c2ccc(F)cc2)c1	2.1	3.4	-0.8	0.5	4.0	58.9*	21.7
COCCNC(=O)c1c(N)n(CCC2=CCCCC2)c2nc3ccccc3nc12	11.8	-3.1	-11.2	7.5	2.7	42.0*	3.7
Cc1noc(C)c1COc1ccc(C(=O)N2CCN(c3ccccc3F)CC2)cc1	-2.0	17.5	0.7	-3.3	0.1	1.4	nt
COc1ccc(Sc2ccccc2CN(C)C)cc1OC	-8.4	-0.1	1.6	2.1	0.6	9.7	nt
SMILES	PME-1 inh	LYPLA2 counter	PAD4 FP inh	Fam108B counter	LYPLA1 inh	GSTO1 inh	GSTO1 confirm	others
Cc1ccc(C(C(=O)NCc2ccccc2)N(C(=O)c2ccccn2)c2ccccc2)o1 (centres undefined)	2.5	-0.4	-0.4	-4.6	0.8	-1.8	nt
CCOc1cc(N2CCOCC2)c(OCC)cc1NC(=O)COC(=O)[C@@H]1CCCN1S(=O)(=O)c1ccccc1F	3.8	-1.8	-0.8	-1.0	-0.6	79.5*	80.0*
Cc1ccc(S(=O)(=O)N2[C@@H](c3ccc(Br)cc3)C(C(=O)O)=C[C@H]2C(C)(C)C)cc1	nt	nt	-3.0	nt	nt	nt	nt
Nc1c(Cl)ncnc1N/N=C/c1cccc(O)c1	2.0	5.6	-4.2	2.1	3.3	45.1*	9.3
CC(=O)Oc1cccc2c1C(=O)c1c(OC(C)=O)cc(C(=O)O)cc1C2=O	9.3	0.6	10.6	3.0	0.6	56.3*	33.0
Cc1c(C(=O)N2CCC(C)CC2)sc2ncnc(N(C)c3ccccc3)c12	-1.0	1.0	-2.5	0.8	0.6	-5.1	nt
O=C(CCc1ccccc1)NNC(=O)COc1ccccc1Cl	-4.1	6.9	3.8	1.1	1.6	11.8	nt
O=[N+]([O-])c1ccc2c(c1N1CCCCC1)=NC1(CCCCC1)[N+]=2[O-]	6.5	2.0	-1.5	6.6	0.3	57.1*	6.5
Cc1ccc(N2C(=O)c3ccc(C(=O)N4CCN(c5ccc(C)c(C)c5)CC4)cc3C2=O)cc1	3.5	4.6	-2.2	-1.5	3.0	6.1	nt
COc1cc(C)c(COc2ncnc3ccccc23)cc1OC	1.7	-2.4	0.7	-3.0	0.2	-2.9	nt
CCc1cc[n+](-c2nc3ccccc3nc2C(=C=[N-])C#N)cc1	5.7	6.2	-0.4	2.9	-0.2	62.8*	32.5
CCOC(=O)c1c(NC(=O)C2CCCCC2C(=O)O)sc2c1CCCCC2 (centres undefined)	-1.2	-4.6	1.2	1.3	-1.0	54.0*	46.9*
O=C(OCn1ncc(Cl)c(Cl)c1=O)c1ccc(F)cc1	7.1	-0.8	14.6	-6.2	-2.4	44.3*	28.8
Cc1ccc(S(=O)(=O)N2CCN(c3ccccc3)CC2)c(C)c1	0.8	-9.5	1.2	5.3	-0.6	3.1	nt
